Laboratory results reported in PubChem BioAssay.
“And” between values parts separate entries of the source, which are not always exact repeats. Equal values may be shown once. The source made the active and inactive calls.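 The calls were made as follows, unless noted: active = thallium flux through the channel raised or lowered by more than 3 SD from vehicle-only wells, actives on both sides; inactive = the rest.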

Key:
[1] = P. berghei load reduction in hepatocytes – cell-based, HepG2, luciferase luminescence, HepG2 viability, primary screen (AID 624349; in the data active = parasite load remaining mostly below about 12%, no sharp cut-off; inactive = mostly above about 10%;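 also: 100% = mean of DMSO negative control wells on the same plate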); settings: P. berghei liver stage in HepG2, luciferase luminescence, concentration not given here; parasite load remaining: stronger effect = lower value; viability: measured here: HepG2 viability without parasites
[2] = signal quenchers or enhancers, Cy5 substrate/SSB – biochemical, NIH Clinical Collection, E. coli SSB, artefact control for HCV NS3 helicase inhibitor project (AID 743268; call rule not given here); settings: Cy5-oligo bound E. coli SSB, fluorescence interference
[3] = system: Hepatitis C virus NS3 helicase; assay: blockers of NS3h binding to DNA – biochemical, fluorescence polarization, NIH Clinical Collection, primary screen (AID 743270; call rule not given here); settings: NS3 helicase binding to Cy5-dT15 DNA, stronger effect = higher value, concentration not given here
[4] = target: Single-stranded DNA-binding protein (Escherichia coli (strain K12)) (UniProt P0AGE0); assay: SSB-ssDNA binding inhibitors – biochemical, fluorescence polarization, NIH Clinical Collection, counter-screen for HCV NS3 helicase inhibitor project (AID 743271; in the data active = inhibition above about 28%); settings: E. coli SSB-DNA binding, stronger effect = higher value, concentration not given here
[5] = compounds distorting NS3 helicase fluorescence signal – biochemical, NIH Clinical Collection, artefact control for HCV NS3 helicase inhibitor project (AID 743272; call rule not given here;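 also: HCV NS3 helicase with a Cy5 labelled single stranded DNA probe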); settings: fluorescence interference counterscreen, HCV NS3 helicase assay; stronger effect = lower value
[6] = system: Neuropilin-2 / VEGF-C interaction (human); assay: small molecules blocking Neuropilin-2/VEGF-C interaction – biochemical, microplate binding format, z-score (AID 743281; call rule not given here); settings: microplate NRP2/VEGF-C binding assay; stronger effect = lower value
[7] = modulation of C. elegans fzo-1 (AID 1259413; call rule not given here;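 also: fzo-1 mutant C. elegans worms in liquid wells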); settings: C. elegans fzo-1 modulator screen, mean read-out; stronger effect = higher value
[8] = viability loss with induced miR-34 in A549 – imaging, A549 dox-inducible miR-34, nuclei and caspase counts, primary screen (AID 1347080;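 active = compounds whose cell count with miR-34 switched on is under 0.7 times the count with it off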); settings: A549 miR-34 inducible, Hoechst nuclei count, 48 h
[9] = galactose survival enhancers in mitochondrial complex I cybrids – cell-based, galactose medium, ATP luminescence, primary screen (AID 1645843;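 active = z-score of at least 1.8 in each of two replicates, scored against plate mean and spread of sample wells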;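 also: positive z means more ATP and so rescue of galactose-driven cybrid death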); settings: complex I mutant cybrid cells, 72 h, stronger effect = higher value
F380Y = assay: BK channel mutant inhibitors and activators – cell-based, U2OS BacMam, thallium flux, beta subunits, selectivity assay, profiling panel (AID 1259406); settings: U2OS BacMam BK variants, at 30 µM;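 also: initial slope of Thallos dye fluorescence rise after thallium is added; log ratio against the mean of 0.3% DMSO vehicle wells on the same plate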
F380Y/beta1 = assay: as above; settings: U2OS BacMam BK variants, at 30 µM
F380Y/beta2Delta = assay: as above; settings: U2OS BacMam BK variants, at 30 µM
F380Y/beta4 = assay: as above; settings: U2OS BacMam BK variants, at 30 µM
[10] = target: Calcium-activated potassium channel subunit alpha-1 (Homo sapiens) + Leucine-rich repeat-containing protein 26 (Homo sapiens) (UniProt Q12791+Q2I0M4); assay: as above; settings: U2OS BacMam BK variants, F380Y/Slo1WT/gamma1, at 30 µM
R275C = assay: as above; settings: U2OS BacMam BK variants, at 30 µM
R275C/beta1 = assay: as above; settings: U2OS BacMam BK variants, at 30 µM
R275C/beta2Delta = assay: as above; settings: U2OS BacMam BK variants, at 30 µM
R275C/beta4 = assay: as above; settings: U2OS BacMam BK variants, at 30 µM
R275C/Slo1WT/beta2 = assay: as above; settings: U2OS BacMam BK variants, at 30 µM
[11] = MELAS cybrid and Rieske KO viability enhancers – cell-based, MELAS cybrids, Rieske KO mouse fibroblasts, CellTiter-Glo, primary screen (AID 1508586;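 active = mean z-score across replicates of 1.96 or higher in either the MELAS or the Rieske mutant cell line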;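 also: z relative to plate mean and SD of compound and empty wells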); settings: low glucose
[12] = stronger effect = lower value, cell number ratio, induced over uninduced
[13] = measured here: relative caspase fold change +Dox/-Dox
[14] = measured here: total cells with miR-34 induction, stronger effect = lower value
[15] = measured here: total cells without miR-34 induction

Chain of Calcium-activated potassium channel subunit alpha-1 (Homo sapiens) + Leucine-rich repeat-containing protein 26 (Homo sapiens) (Q2I0M4 whole entry, looked up, one chain of several): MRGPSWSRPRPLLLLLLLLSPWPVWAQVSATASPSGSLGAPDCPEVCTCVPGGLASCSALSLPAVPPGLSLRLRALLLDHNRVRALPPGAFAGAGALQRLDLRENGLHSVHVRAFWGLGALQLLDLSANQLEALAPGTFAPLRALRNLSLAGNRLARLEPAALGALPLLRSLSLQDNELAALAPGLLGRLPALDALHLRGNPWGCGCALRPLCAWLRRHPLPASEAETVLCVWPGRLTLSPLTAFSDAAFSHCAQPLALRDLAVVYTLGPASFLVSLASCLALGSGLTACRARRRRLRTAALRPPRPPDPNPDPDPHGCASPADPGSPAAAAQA

CC(COc1ccccc1Cc1ccccc1)N1CCCCC1 (centres undefined)
active: log fold change Tl+ flux (F380Y/beta1) 0.236 | log fold change Tl+ flux (F380Y/beta4) 0.194 | log fold change Tl+ flux (R275C) -0.246 | log fold change Tl+ flux (R275C/beta1) 0.252
82.3%: viability [1]
inactive: parasite load remaining [1] 25.1% | fluorescence ratio [2] 1.04 | inhibition [3] -2.77% | inhibition [4] 3.75% | fluorescence ratio [5] 1.01 | z-score [6] -1.06 | mean signal [7] 222 | fold change [8, 12] 0.815 | z-score [9] -1.81 | log fold change Tl+ flux (F380Y) 0.0907 | log fold change Tl+ flux (F380Y/beta2Delta) -0.0416 | log fold change Tl+ flux [10] -0.0112 | log fold change Tl+ flux (R275C/beta2Delta) 0.0368 | log fold change Tl+ flux (R275C/beta4) -0.00829 | log fold change Tl+ flux (R275C/Slo1WT/beta2) -0.0412
6390: cell count [8, 14]
2.34: fold change [8, 13]
7840: cell count [8, 15]

CC(C)(C)NC(=O)[C@@H]1C[C@@H]2CCCC[C@@H]2CN1C[C@@H](O)[C@H](Cc1ccccc1)NC(=O)[C@H](CC(N)=O)NC(=O)c1ccc2ccccc2n1
9260: cell count [8, 15]
active: log fold change Tl+ flux (F380Y) -0.12 | log fold change Tl+ flux (F380Y/beta2Delta) -0.2 | log fold change Tl+ flux (R275C) -0.273 | log fold change Tl+ flux (R275C/beta1) 0.138 | log fold change Tl+ flux (R275C/beta2Delta) -0.11
0.962: fold change [8, 13]
75.6% and 103%: viability [1]
inactive: parasite load remaining [1] 82.5% and 52% | fluorescence ratio [2] 1.02 | inhibition [3] 2.77% | inhibition [4] 12.2% | fluorescence ratio [5] 1.01 | z-score [6] 1.64 | mean signal [7] 234 | fold change [8, 12] 0.908 | z-score ([11]; MELAS cybrid survival, CellTiter-Glo 48 h, stronger effect = higher value) -0.0678 | log fold change Tl+ flux (F380Y/beta1) -0.0774 | log fold change Tl+ flux (F380Y/beta4) -0.072 | log fold change Tl+ flux [10] -0.0094 | log fold change Tl+ flux (R275C/beta4) 0.0316 | log fold change Tl+ flux (R275C/Slo1WT/beta2) -0.0147
8420: cell count [8, 14]
-1.19: z-score ([11]; Rieske KO mouse fibroblast survival, CellTiter-Glo 72 h)

CC1c2cccc(O)c2C(O)=C2C(=O)C3(O)C(O)=C(C(N)=O)C(=O)C(N(C)C)C3C(O)C21 (centres undefined)
132%: viability [1]
inactive: parasite load remaining [1] 45.4% | fluorescence ratio [2] 1.05 | inhibition [3] -13.2% | inhibition [4] -2.76% | fluorescence ratio [5] 1 | mean signal [7] 241 | fold change [8, 12] 1.04 | z-score [9] -1.48 | log fold change Tl+ flux (F380Y) 0.0135 | log fold change Tl+ flux (F380Y/beta2Delta) -0.0466 | log fold change Tl+ flux (F380Y/beta4) -0.028 | log fold change Tl+ flux [10] -0.0167 | log fold change Tl+ flux (R275C) -0.0534 | log fold change Tl+ flux (R275C/beta1) -0.0443 | log fold change Tl+ flux (R275C/beta2Delta) -0.0148 | log fold change Tl+ flux (R275C/beta4) -0.108 | log fold change Tl+ flux (R275C/Slo1WT/beta2) -0.0846
2090: cell count [8, 14]
active: log fold change Tl+ flux (F380Y/beta1) -0.12
2010: cell count [8, 15]
1.1: fold change [8, 13]

O=C(O)C[C@H](O)C[C@H](O)/C=C/c1c(C2CC2)nc2ccccc2c1-c1ccc(F)cc1
1740: cell count [8, 14]
inactive: parasite load remaining [1] 177% | fluorescence ratio [2] 0.98 | inhibition [3] -2.84% | inhibition [4] -1.18% | fluorescence ratio [5] 0.96 | outcome [6] | mean signal [7] 212 | fold change [8, 12] 1.25 | log fold change Tl+ flux (F380Y) -0.03 | log fold change Tl+ flux (F380Y/beta2Delta) 0.0555 | log fold change Tl+ flux (F380Y/beta4) 0.0888 | log fold change Tl+ flux (R275C) 0.0026
60.8%: viability [1]
0.319: fold change [8, 13]
active: log fold change Tl+ flux (F380Y/beta1) 0.292 | log fold change Tl+ flux [10] 0.113 | log fold change Tl+ flux (R275C/beta1) 0.226 | log fold change Tl+ flux (R275C/beta2Delta) 0.114 | log fold change Tl+ flux (R275C/beta4) 0.107 | log fold change Tl+ flux (R275C/Slo1WT/beta2) 0.12
1390: cell count [8, 15]

CC(C)c1ccc2c(c1)c(SC(C)(C)C)c(CC(C)(C)C(=O)O)n2Cc1ccc(Cl)cc1
inactive: parasite load remaining [1] 36.1% | fluorescence ratio [2] 0.95 | inhibition [3] 7.52% | inhibition [4] 1.44% | fluorescence ratio [5] 0.96 | z-score [6] -2.97 | mean signal [7] 225 | fold change [8, 12] 1.09 and 1 and 0.966 | z-score [9] -1.26 and -1.88 | log fold change Tl+ flux (F380Y) -0.0174 | log fold change Tl+ flux (F380Y/beta1) 0.00246 | log fold change Tl+ flux (F380Y/beta2Delta) 0.0246 | log fold change Tl+ flux (F380Y/beta4) -0.0142 | log fold change Tl+ flux [10] 0.00963 | log fold change Tl+ flux (R275C) 0.00647 | log fold change Tl+ flux (R275C/beta1) 0.0168 | log fold change Tl+ flux (R275C/beta2Delta) 0.0237 | log fold change Tl+ flux (R275C/beta4) -0.00771 | log fold change Tl+ flux (R275C/Slo1WT/beta2) 0.027
2340 and 2670 and 5710: cell count [8, 15]
0.262 and 1.3 and 1.57: fold change [8, 13]
2540 and 2670 and 5520: cell count [8, 14]
67.1%: viability [1]

CC(=O)C1(O)CCC2C3CC(C)C4=CC(=O)C=CC4(C)C3(F)C(O)CC21C (centres undefined)
2.07: fold change [8, 13]
7970: cell count [8, 14]
inactive: parasite load remaining [1] 94.8% | fluorescence ratio [2] 1.07 | inhibition [3] -0.45% | inhibition [4] -0.48% | fluorescence ratio [5] 1 | mean signal [7] 265 | fold change [8, 12] 0.925 | z-score [9] -0.02 | log fold change Tl+ flux (F380Y) -0.0303 | log fold change Tl+ flux (F380Y/beta1) 0.0429 | log fold change Tl+ flux (F380Y/beta2Delta) -0.0137 | log fold change Tl+ flux (F380Y/beta4) -0.0225 | log fold change Tl+ flux [10] -0.014 | log fold change Tl+ flux (R275C) -0.0154 | log fold change Tl+ flux (R275C/beta1) 0.00875 | log fold change Tl+ flux (R275C/beta2Delta) -0.0161 | log fold change Tl+ flux (R275C/beta4) 0.055 | log fold change Tl+ flux (R275C/Slo1WT/beta2) 0.00372
93.8%: viability [1]
8610: cell count [8, 15]

CC12CCC(=O)C=C1CCC1C2CCC2(C)C1CCC2(O)C(=O)CO (centres undefined)
63.5%: viability [1]
inactive: parasite load remaining [1] 47.2% | fluorescence ratio [2] 0.91 | inhibition [3] -4.59% | inhibition [4] 1.18% | fluorescence ratio [5] 0.84 | z-score [6] -0.624 | mean signal [7] 241 | fold change [8, 12] 1.28 | z-score [9] 0.28 | log fold change Tl+ flux (F380Y) -0.0107 | log fold change Tl+ flux (F380Y/beta1) 0.000378 | log fold change Tl+ flux (F380Y/beta2Delta) 0.0311 | log fold change Tl+ flux (F380Y/beta4) 0.00388 | log fold change Tl+ flux [10] 0.0303 | log fold change Tl+ flux (R275C) 0.029 | log fold change Tl+ flux (R275C/beta1) -0.042 | log fold change Tl+ flux (R275C/beta2Delta) -0.0755 | log fold change Tl+ flux (R275C/beta4) -0.0135 | log fold change Tl+ flux (R275C/Slo1WT/beta2) -0.0119
1.98: fold change [8, 13]
5920: cell count [8, 15]
7560: cell count [8, 14]
